# Assay outcomes (PubChem)
# A selection: hits, their analogues and other compounds. The true share with any hit is near 0.93%.
# RPL19A-GFP yeast = alters RPL19A-GFP fluorescence in TOR pathway yeast screen; actives 0.3% (n = 330,000); AID 2025; S. cerevisiae RPL19A-GFP strain, flow cytometry, 3 h; stronger effect = lower value; percent response vs DMSO, % at 10 µM;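 active = percent response vs DMSO below 50%; inconclusive = fewer than 70 events counted for the yeast strain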;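 also: median channel GFP fluorescence of the barcoded RPL19A-GFP strain; lower means less RPL19A-GFP as with rapamycin TOR inhibition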
# MEP2 TOR yeast = modulators of TOR pathway MEP2-GFP in S. cerevisiae; S. cerevisiae MEP2-GFP strain, flow cytometry GFP, 3 h; 100% = DMSO control level; GFP response vs DMSO, % at 10 µM; actives 0.51% (n = 330,000); AID 2016;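 active = GFP response versus DMSO above a set limit, roughly screen mean plus 3 SD, cut at about 180% in these data; inconclusive = fewer than 70 cells counted for a yeast strain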;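 also: median GFP fluorescence of the barcode-gated MEP2-GFP cells per well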
# LAP4 TOR yeast = yeast TOR pathway LAP4-GFP modulation. actives 0.34% (n = 320,000). S. cerevisiae LAP4-GFP multiplex, flow cytometry GFP, 3 h; median GFP as percent of DMSO wells. GFP response vs DMSO, % at 10 µM;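 active = GFP response vs DMSO above a set limit, about the screen mean plus 3 SD, cut at about 150% in these data; inconclusive = under 70 cell events counted for the yeast strain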
# AGP1 TOR yeast = yeast TOR pathway AGP1-GFP modulation; S. cerevisiae AGP1-GFP multiplex flow cytometry, 3 h; GFP as percent of DMSO wells; GFP response vs DMSO, % at 10 µM; actives 0.02% (n = 320,000);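 active = GFP response relative to DMSO above a set limit, near screen average plus 3 SD, cut at about 150% in these data; inconclusive = fewer than 70 cells counted for the yeast strain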;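 also: median GFP channel fluorescence of the gated AGP1 strain per well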
# CIT2 TOR yeast = modulators of TOR pathway CIT2-GFP in S. cerevisiae; S. cerevisiae CIT2-GFP strain, flow cytometry, 3 h; 100 means same as DMSO wells; GFP response vs DMSO, % at 10 µM; actives 0.065% (n = 320,000);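 active = GFP response relative to DMSO above a set limit, near the screen mean plus 3 SD, cut at about 150% in these data; inconclusive = Fewer than 70 cells measured for a yeast strain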;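 also: ratio of well median GFP fluorescence to mean of DMSO wells on the plate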
# LAP4-GFP pick2 = second confirmation of modulators of TOR reporter LAP4-GFP in yeast; shares compounds with LAP4 TOR yeast; S. cerevisiae LAP4-GFP strain, flow cytometry GFP, 3 h; GFP response vs DMSO, % at 10 µM; actives 20% (n = 590);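 active = GFP signal as percent of the solvent control above about 150%, meaning raised reporter expression, limit read from the data; inconclusive = fewer than 70 cells counted in the well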
# MEP2 cherry2 = yeast MEP2-GFP modulation, second cherry pick; shares compounds with LAP4 TOR yeast; S. cerevisiae MEP2-GFP strain, flow cytometry GFP, 3 h; GFP response vs DMSO, % at 10 µM; actives 10% (n = 590);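 active = GFP signal above 150% of the solvent control wells, that is a rise of more than half; inconclusive = fewer than 70 yeast cells counted in the well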;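 also: median channel GFP fluorescence of all gated yeast cells per well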
# RPL19A-GFP pick2 = reconfirmed modulator of RPL19A-GFP TOR reporter in yeast | AID 2623 | S. cerevisiae RPL19A-GFP strain, flow cytometry GFP, 3 h; stronger effect = lower value; 100% means same as DMSO wells | shares compounds with LAP4 TOR yeast | GFP response vs DMSO, % at 10 µM | actives 3% (n = 590);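 active = under 65% GFP response relative to DMSO; inconclusive = yeast strain with under 70 measured events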;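 also: median GFP channel fluorescence per well over the all cells gate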
# CIT2 GFP CP2 = yeast CIT2-GFP TOR reporter modulation, second cherry pick; shares compounds with LAP4 TOR yeast; S. cerevisiae CIT2-GFP strain, flow cytometry GFP, 3 h; DMSO control wells read 100%; GFP response vs DMSO, % at 10 µM; actives 8% (n = 590); AID 2624;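 active = GFP response vs DMSO above about 150%, limit read from the data; inconclusive = fewer than 70 events counted for a yeast strain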;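 also: median green fluorescence per well over all gated yeast cells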
# AGP1 GFP CP2 = yeast AGP1-GFP TOR reporter modulation, second cherry pick; shares compounds with LAP4 TOR yeast; S. cerevisiae AGP1-GFP strain, flow cytometry GFP, 3 h; percent response vs DMSO, % at 10 µM; 590 tested, under 10 active; AID 2643;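 active = over 150 percent of DMSO response; inconclusive = yeast strain measured with under 70 events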;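 also: median GFP channel fluorescence over all cells without mother daughter split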
# Yeast autofluor = compound is autofluorescent in yeast s288c cells; shares compounds with LAP4 TOR yeast; S. cerevisiae s288c, 520 nm autofluorescence, flow cytometry, 3 h; stronger effect = higher value; zero means same as solvent-only cells; fluorescence change (kMESF span) at 33 µM; 610 tested, under 10 active;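 active = fluorescence span over the dose series, or activity score, above about 33, limit read from the data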
# s288c autofl DR = counter-screen for autofluorescence of TOR hits in yeast s288c; 110 tested, under 10 active; shares compounds with LAP4 TOR yeast; fluorescence change (span) at 33 µM; AID 488829; S. cerevisiae s288c parental, compound autofluorescence, flow cytometry, 3 h;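 active = fluorescence change span, or the activity score built from it, above 25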
# TORC1 bypass = stops wildtype yeast growth while TORC1 bypass cells still grow. shares compounds with LAP4 TOR yeast. S. cerevisiae BY4741 spot growth rating, 48-72 h; stronger effect = lower value. growth rating (0-3) at 30 µM. 120 tested, under 10 active. AID 504456;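 active = growth rating at most 1 for wild type yeast while the TORC1 bypass strain still grows fully, rated 3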
# Hits are given with their value; – = inactive; ? = inconclusive; · = no result shown.
SMILES,RPL19A-GFP yeast,MEP2 TOR yeast,LAP4 TOR yeast,AGP1 TOR yeast,CIT2 TOR yeast,Yeast autofluor,others
C/C(=N\NC(=O)c1cc2ccccc2cc1O)c1ccccn1,–,–,216,–,–,–,
Oc1ccc2ccccc2c1/C=N/Nc1nnc(-c2ncc[nH]2)c2ccccc12,–,194.5,277.2,–,–,40.4,
O=C1c2ccccc2C(=O)N1OS(=O)(=O)c1ccc(F)cc1,–,–,157.5,–,–,–,
Cc1ccc(S(=O)(=O)N2CCN(CCc3ccccc3)CC2)c(C)c1,–,–,–,–,–,·,
C=CC[C@@H](CC(=O)OC(C)(C)C)C(=O)OC[C@@H]1CCCN1C(=O)[C@@H](CC=C)CC(=O)N[C@H](CO)Cc1ccccc1,–,–,198,–,–,·,LAP4-GFP pick2=–;MEP2 cherry2=–;RPL19A-GFP pick2=–;CIT2 GFP CP2=–;AGP1 GFP CP2=–
COc1cc(/C=C2\C(=O)ON=C2c2ccc(Cl)cc2)ccc1O,–,–,224,–,–,–,
C#CCNC(=O)C1=C[C@@H](c2ccc(Br)cc2)[C@H](CCCO)[C@@H](OCC)O1,–,–,–,–,–,·,
CCCn1c(=NC(=O)c2ccco2)c(C(=O)OCC)cc2c(=O)n3ccccc3nc21,–,–,–,–,–,·,
CCc1ccc2c(c1)/C(=N/N(C)C(=S)NC)C(=O)N2,–,–,–,–,–,·,
CC(C)CN1CCN(Cc2cnc(-c3ccc(Cl)cc3)nc2)CC1CCO (stereo not given),–,–,–,–,–,·,LAP4-GFP pick2=–;MEP2 cherry2=–;RPL19A-GFP pick2=–;CIT2 GFP CP2=–;AGP1 GFP CP2=–
CCOC(=O)Cn1c(CN2CCOCC2)nc2c1c(=O)n(C)c(=O)n2C,–,–,222.1,–,–,·,LAP4-GFP pick2=–;MEP2 cherry2=–;RPL19A-GFP pick2=–;CIT2 GFP CP2=–;AGP1 GFP CP2=–
COc1ccccc1NC(=O)CC(=O)c1ccccc1,–,–,–,–,–,·,LAP4-GFP pick2=–;MEP2 cherry2=–;RPL19A-GFP pick2=–;CIT2 GFP CP2=–;AGP1 GFP CP2=–
CCOC(=O)c1c(C)oc2c1c(C(c1ccncc1)N1CCOCC1)c(O)c1ccccc12 (stereo not given),–,–,185.2,·,–,–,
O=c1oc(-c2ccco2)nc2ccccc12,–,–,–,–,–,·,
CC(=O)N1CCc2cc(S(=O)(=O)CCC(=O)NCc3ccc(F)cc3)ccc21,–,–,–,–,–,·,LAP4-GFP pick2=–;MEP2 cherry2=–;RPL19A-GFP pick2=–;CIT2 GFP CP2=–;AGP1 GFP CP2=–
Cc1ccc(/C=C2/SC(=S)N(C3CCCCC3)C2=O)o1,–,–,158.3,–,–,–,
COc1ccc2nc(NC(=O)CSc3nc4ccccc4o3)sc2c1,–,–,–,–,–,·,
Cc1cccc(CNS(=O)(=O)c2csc(C(N)=O)c2)c1,–,–,–,–,–,·,
COc1ccc(S(=O)(=O)NCCc2cn3nc(C)c(C)nc3n2)cc1F,–,–,–,–,–,·,LAP4-GFP pick2=–;MEP2 cherry2=–;RPL19A-GFP pick2=–;CIT2 GFP CP2=–;AGP1 GFP CP2=–
CCOc1cc(CNc2ccccc2)cc(Br)c1OCC(=O)NC(C)(C)C,–,–,–,–,–,·,
CN(C)c1ccc(/C=C/c2cc[n+](C)cc2)cc1,–,249,199,–,182,–,
COC1=C(Nc2ccccc2OC)C(=O)c2ccccc2C1=O,–,–,–,–,–,·,
